TRHR enhancer = TRH receptor (human) allosteric enhancement | P34981 | AID 493056 | 360,000 compounds, 0.66% hits | enhancement, % at 2 µM | TRHR cells, fluo-8 calcium fluorescence, EC20 TRH enhancement; in the data active = enhancement above about 30%; note: 0% is about no effect
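TRHR-expressing cells loaded with fluo-8 calcium dye were read kinetically (ex 480/em 530) during compound addition, then stimulated with an EC20 of TRH (10 nM final). Enhancement of the Gq-mediated intracellular calcium response was scored.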
IL2 activator = IL-2 activation; IL-2 activation reporter assay, cell-based qHTS; stimulated with anti-CD3/CD4/CD28 beads; in transgenic mouse T cells; 360,000 compounds, 0.065% hits; activation, % (series mostly up to about 46 µM); in the data active = activation above about 50%; inconclusive = mostly about 30% to 49%; note: 0% is about no effect
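Unstimulated transgenic mouse T cells preincubated 60 min with compound, then stimulated with anti-CD3/anti-CD4-coated beads plus anti-CD28 for 18 h at 37 degrees C. IL-2 response read as EGFP and DsRed fluorescence by plate cytometry.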
CBFb-RUNX1 inh = blocks binding between human CBF-beta and RUNX1; AlphaScreen CBFb-His/RUNX1-biotin binding, biochemical; Potency, µM (titrated, usually from 59.8 µM), inactives show at the highest dose activity, negative = inhibition, actives largely listed as inhibitors; 230,000 tested, under 10 active; note: % of control where 0% means no effect
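Compounds were screened at multiple concentrations against a preformed CBF-beta(His)/RUNX1(biotin) complex (30 nM of each) for 15 min at room temperature, followed by 90 min with nickel and streptavidin beads and AlphaScreen reading.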
TRHR ag = TRH receptor (human) agonism; AID 493084; 360,000 compounds, 0.18% hits; TRHR cells, calcium flux fluo-8, FDSS agonist mode; P34981; activation, % at 2 µM; in the data active = activation above about 30%; note: 0% is about no effect
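Agonist-mode FDSS calcium read (Ex 480/Em 530, 1 s cycles) in 1536-well TRHR cells with fluo-8 dye, after 10-cycle baseline and 23 nL compound addition; TRH at EC20 (10 nM final) added afterwards for the enhancer phase.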
Epigenetic derep = derepresses silenced GFP reporter in murine cells. murine LDR cells, GFP reporter derepression, 30 h. Potency, µM (highest dose often 53.9 µM), inactives show at the highest dose GFP activation, most hits filed as activators. 280,000 compounds, 0.2% hits; note: potency is the fitted concentration of half-maximal effect; % of control where 0% means no effect; nearly all actives have a fitted effect of over 60% in size
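GFP-positive cell count by laser-scanning cytometry (objects 20–120 um) after 30 h, 37 C compound exposure of murine LDR cells; reporter is CMV-GFP integrated at a silenced locus, inducible by HDAC or DNMT inhibitors.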
MBNL1-CUG inh = blocks human MBNL1 binding to CUG repeat RNA; Q9NR56; TR-FRET MBNL1-His/biotin-(CUG)12 binding, 665/545 ratio; Potency, µM (highest dose often 57.5 µM), for inactives: at the top dose activity change, negative = inhibition, usual class: inhibitors; 280,000 compounds, 0.036% hits; AID 2675; active = well fitted inhibition curve with a large enough effect in the signal ratio, with a control signal flat, not every such curve was filed as active; inconclusive = small, poorly fitted or top-dose-only effect, or effect the other way, or a change in a side signal; inactive = no such curve, though single readings can be large or run the other way; the % refers to the signal ratio; note: potency is the fitted concentration of half-maximal effect; % is set by controls: 0 for no effect and ±100 for the full control effect
Target sequence (Q9NR56 whole entry, looked up): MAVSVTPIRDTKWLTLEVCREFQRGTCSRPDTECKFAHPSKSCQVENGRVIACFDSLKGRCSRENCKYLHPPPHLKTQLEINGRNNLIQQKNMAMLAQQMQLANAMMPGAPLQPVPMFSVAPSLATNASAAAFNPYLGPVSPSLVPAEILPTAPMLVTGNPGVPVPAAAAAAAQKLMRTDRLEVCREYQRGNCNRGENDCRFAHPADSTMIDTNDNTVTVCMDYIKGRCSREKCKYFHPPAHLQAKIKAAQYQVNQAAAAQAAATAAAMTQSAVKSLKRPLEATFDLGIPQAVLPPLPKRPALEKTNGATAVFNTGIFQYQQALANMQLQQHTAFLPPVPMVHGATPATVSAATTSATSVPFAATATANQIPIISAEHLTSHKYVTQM
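Inhibition of protein-RNA binding appears as loss of TR-FRET between terbium anti-His antibody on MBNL1-His and streptavidin-XL665 on biotin-(CUG)12. Activity is normalized to buffer-only and uninhibited-complex controls.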
Starred values were filed as active, the others as inactive; u = inconclusive; x = no result shown; [ ] = another dose, or the depositor's remark. Rows were chosen to be rich in hits. Some 0.88% of all compounds tested hit in one or more screens of this group. Unless noted, calls come from the whole dose curve; as a rule, active = well fitted curve in the direction sought with a large enough effect; inconclusive = small, poorly fitted or top-dose-only effect, or another doubt; inactive = no such curve, though single readings can be large; an effect the other way counts as inactive or inconclusive.

SMILES	TRHR enhancer	IL2 activator	CBFb-RUNX1 inh	TRHR ag	Epigenetic derep	MBNL1-CUG inh
O=Cc1ccc(-c2ccccc2C(=O)O)o1	5	0	2%	-1	0%	17%
N#C/C(=N\O)c1nc2ccccc2s1	32*	1	4%	1	-1%	-7%
CN(C)c1ccc(C(=O)/C=C/c2ccc(Br)cc2)cc1	-5	6	0%	0	0%	x
COc1nnc(-c2ccc(N3CCCCC3)c(NC(=O)c3ccc(Cl)cc3)c2)c2ccccc12	39*	x	x	-1	-1%	x
CN(C)c1ccc(/C=C/c2cc[n+](C)cc2)cc1	3	10	-10%	9	11µM*	u
COc1ccc(C2=NN(c3ccc(C=O)cc3)C(c3ccccc3)C2)cc1 (stereo unspecified)	-2	0	x	1	x	8%
CCOc1ccc(CCNC(=O)C(CC)n2nc(C)c3c(C)n(-c4ccccc4)nc3c2=O)cc1 (stereo unspecified)	1	x	x	-1	-2%	x
CC1=C(C(=O)Nc2cccnc2)C(c2ccc(Cl)cc2)n2nc(SCc3ccccc3)nc2N1 (stereo unspecified)	-3	x	x	0	-2%	x
COCCN(CC(=O)Nc1cccc(C)c1C)C(=O)c1ccc2ccccc2n1	32*	0	x	0	x	x
COc1ccccc1CNC(=O)C1CCCC1	-3	-2	x	0	x	-13%
COc1cc2c3nnc(-c4ccc(F)cc4)c-3cn(Cc3cccc(F)c3)c2cc1OC	-4	76*	u	1	7.1µM*	8%
Cc1cc(C)cc(Oc2nc3c(C)cccn3c(=O)c2/C=C(\C#N)c2nc3ccccc3s2)c1	54*	x	x	0	0%	x
O=C(CCN1C(=O)CSc2ccccc21)Nc1ccc(OC(F)(F)F)cc1	33*	0	x	0	x	x
Cc1ccc(-c2nnc(-n3nc(C)cc3C)c3ccccc23)cc1	30*	0	0%	-2	-1%	-6%
CCN1CCc2c(sc(NC(=O)c3ccc(S(=O)(=O)N(C)c4ccccc4)cc3)c2C(=O)NC)C1	7	-1	x	48*	x	14%
COc1cc(C2CC(=O)OC3=C2C(=O)CC(C)(C)C3)cc(OC)c1OC (stereo unspecified)	33*	0	-8%	0	-1%	x
CCOCCCn1c(SCC(=O)Nc2ccc(C)cc2)nc2ccccc2c1=O	-5	x	x	0	0%	x
C[C@@H]1C[C@](C)(C(=O)c2ccco2)C=C1c1ccco1	x	x	-13%	x	7%	x
COc1cccc(C2C=C(c3ccc(Br)s3)Nc3ncnn32)c1OC (stereo unspecified)	0	-1	2%	33*	0%	197%
Cc1ccc(-c2csc(Nc3ccc(C(=O)O)cc3)[n+]2Cc2ccccc2)cc1	33*	-1	3%	0	-2%[10.1 µM]	0%
O=C(COC(=O)c1cc(Cl)ccc1[N+](=O)[O-])NCc1ccc(Cl)cc1Cl	39*	0	-1%	0	0%	x
Cc1nnc(SCC(=O)N2CCN(c3ccccc3)CC2)n(N)c1=O	38*	-4	-6%	0	1%	-15%
Cc1ccccc1-c1nn2c(=O)cc(CN3CCN(C(=O)c4ccccc4Br)CC3)nc2s1	1	x	x	-1	-4%	x
COc1ccc(-c2c(C#CC(C)(C)O)c3ccccc3n2C)cc1	x	0	x	x	x	x
O=C(Nc1cccc(Cl)c1)C1CCCN(c2nn3cc(-c4ccc(F)cc4)nc3s2)C1 (stereo unspecified)	7	x	x	1	0%	x
CN(C)Cc1ccccc1Sc1ccc(O)cc1O	30*	0	-5%	0	-1%	0%
CC(C)CCNC(=O)C1CCN(C(=O)c2cc3sccc3n2Cc2ccc(Cl)cc2)CC1	-4	x	x	1	0%	x
CC(C)(C)CN1CCNC(=O)C1CC(=O)NCCc1cnn(-c2ccccc2)c1 (stereo unspecified)	2	-4	6%	0	3%	18%
C=CCn1c(=N)n(CC(=O)c2ccc(Br)cc2)c2ccccc21	-3	0	x	0	x	0%
COc1ccc(CCNC(=O)CSc2nc3nc(C)c(Cc4ccc(C)cc4)c(C)n3n2)cc1OC	-1	x	x	-1	1%	x
